VP16 counter = counter-screen for ROR gamma inhibitors: Gal4-VP16 reporter. hit rate 3.5% among 310,000. Potency, µM (doses to about 53.6 µM), for inactives: top-dose activity, negative = inhibition, usual class: inhibitors. Drosophila S2 Gal4-VP16 UAS-luciferase, luminescence, 20 h;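 note: Gal4-VP16 expression switched on by copper sulfate through the metallothionein promoter; % is set by controls: 0 for no effect and ±100 for the full control effect; nearly all actives have a fitted effect of over 50% in size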
ClpP mod = qHTS Assay for Activators of ClpP; purified B. subtilis ClpP, FRET peptide cleavage, 20 min; Potency, µM (top dose mostly 57.5 µM), for inactives: at the highest dose activity change, negative = active; hit rate 1.9% among 340,000; AID 651965, 2013; active = well fitted falling curve with a large enough effect; inconclusive = small, poorly fitted or top-dose-only effect; inactive = no such curve, though single readings can be large or run the other way; note: the source files actives as falling curves though it sought activators and does not explain the sign; nearly all actives have a fitted effect of over 65% in size
Target sequence (P80244 whole entry, looked up): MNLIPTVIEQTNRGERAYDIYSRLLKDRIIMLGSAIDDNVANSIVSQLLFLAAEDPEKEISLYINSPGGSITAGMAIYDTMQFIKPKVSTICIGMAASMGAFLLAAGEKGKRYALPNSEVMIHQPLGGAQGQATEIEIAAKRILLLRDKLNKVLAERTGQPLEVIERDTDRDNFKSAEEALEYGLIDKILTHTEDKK
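FRET quenching reversal measured ClpP activation: 10 microg/mL B. subtilis ClpP at pH 8 with the FRET-FV decapeptide, read at 430 nm after 320 nm excitation. The 20-min minus 0-min signal was scaled between DMSO/no-enzyme wells and ADEP (5.8 microM final).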
Sfp PPTase inh = Sfp phosphopantetheinyl transferase inhibition; Biochemical Sfp PPTase activity, qHTS; hit rate 3.5% among 310,000; Q9F4F7; Potency, µM, inactives show largest response in the series, negative = inhibition, actives largely listed as inhibitors;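 note: the enzyme is Sfp with the accession as filed and its product quenches rhodamine fluorescence; 0% = enzyme reaction without inhibitor and -100% = no enzyme wells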
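Buffer: 50 mM Hepes-Na pH 7.6, 10 mM MgCl2, 0.01% Nonidet P-40, 0.01% BSA. Enzyme 15 nM, pre-exposed to compound 15 min; substrates then added and fluorescence change tracked over 30 min.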
PINK1 expr mod = PINK1 expression modulation; PINK1 immunofluorescence, high-content cytometry, 24 h; Potency, µM (doses to about 76.6 µM), for inactives: at the highest dose activation (PINK1 increase), most hits filed as activators; hit rate 0.2% among 410,000; AID 624263; active = well fitted activation curve with a large enough effect; inconclusive = small, poorly fitted or top-dose-only effect; cell line not stated here; note: % of control where 0% means no effect; nearly all actives have a fitted effect of over 65% in size
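Stable cell line treated 24 h with compounds at 5 concentrations (CCCP controls), then fixed and immunostained for PINK1 plus nuclear and cell stains; PINK1 immunofluorescence quantified by laser-scanning microplate cytometry.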
RORgamma inh = ROR gamma (mouse) transcription inhibition | P51450 | Drosophila S2 Gal4-RORgamma UAS-luciferase reporter, 20 h | Potency, µM (series often up to 53.6 µM), for the others: top-dose activity change, negative = inhibition, hits mostly inhibitors | hit rate 5.4% among 310,000; note: % is set by controls: 0 for no effect and ±100 for the full control effect; nearly all actives have a fitted effect of over 60% in size
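A Gal4/UAS one-hybrid system in insect cells: metallothionein-promoter Gal4–ROR gamma fusion plus Photinus luciferase reporter. Copper sulfate 700 uM final, 20 hr ambient incubation, luminescent detection after 10 min with reagent.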
Epigenetic derep = derepresses silenced GFP reporter in murine cells | Potency, µM (top dose mostly 53.9 µM), for the others: top-dose GFP activation, hits mostly activators | murine LDR cells, GFP reporter derepression, 30 h | hit rate 0.2% among 280,000; note: % of control where 0% means no effect; nearly all actives have a fitted effect of over 60% in size
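Derepression of a silenced CMV-GFP reporter in murine LDR cells is scored by enumerating GFP-positive cells with a laser-scanning microplate cytometer after 30 hours of treatment at 37 C.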
The depositor's hits bear a star; u = inconclusive; x = not tested or not shown; [ ] = dose if it differs, or a comment. An excerpt weighted towards active compounds, which were near 8.1% of everything screened. Unless noted, calls come from the whole dose curve; as a rule, active = well fitted curve in the direction sought with a large enough effect; inconclusive = small, poorly fitted or top-dose-only effect, or another doubt; inactive = no such curve, though single readings can be large; an effect the other way counts as inactive or inconclusive. Potency is the fitted concentration of half-maximal effect.

SMILES	VP16 counter	ClpP mod	Sfp PPTase inh	PINK1 expr mod	RORgamma inh	Epigenetic derep
COc1cccc(NC(=O)C2C3CC4OC(=O)C2C4C3)c1 (centres undefined)	-1.9%	-0.9%	5.4%	-2.8%	19.0%	0.0%
O=C(Nc1ccc(OC(F)(F)F)cc1)N1CCN(c2ccnc3cc(Cl)ccc23)CC1	28.2µM*	u	16.9%	u	u	-0.5%
O=C(Nc1nnc(-c2ccncc2)o1)c1ccc(Br)s1	1.12µM*	-4.4%	-6.4%	0.3%	0.891µM*	1.8%
Cc1ccc(NC(=S)NC(=O)c2ccc(F)cc2)cc1S(=O)(=O)Nc1cccc(Cl)c1	-2.3%	-2.0%	7.4%	u	-19.9%	2.8%
CN(C)c1ccc(/C=C/c2ccc3ccccc3n2)cc1	2.82µM*	-9.0%	u	u	3.98µM*	u
C[N+]1(CC(=O)c2ccc(I)cc2)CCOCC1	x	-0.3%	x	x	x	x
O=c1cc(CO)oc(C(Nc2ccccn2)c2ccc(C(F)(F)F)cc2)c1O (centres undefined)	5.5%	-1.3%	u	-1.7%	-16.1%	-0.3%
CCNC(=S)NNC(=O)c1csc(CC)c1	-23.5%	-2.9%	13.2%	-3.8%	4.47µM*	1.2%
NNc1nnc2c3cc(F)ccc3n(CCc3ccccc3)c2n1	-3.8%	x	-13.3%	u	u	x
O=c1c(O)c(-c2cc(O)c(O)c(O)c2)oc2cc(O)ccc12	-16.0%	x	u	x	-29.2%	x
Cc1ccc(C(=O)N2CCc3cc(CNC(=O)COc4ccccc4)ccc32)cc1	x	-1.0%	x	6.7%	x	2.1%
CCOC(=O)c1cnc(-n2cc(C)cn2)nc1NCc1ccc2c(c1)OCO2	u	-1.7%	79.4µM*	-1.8%[38.3 µM]	12.6µM*	0.0%
Cc1sc(Cc2nc(O)cs2)nc1-c1ccccc1	-27.2%	x	31.6µM*	2.7%	11.2µM*	-0.1%
Cc1ccccc1NC(=O)CCN1CCN(C)CC1	-9.6%	-0.2%	14.3%	-1.6%	10µM*	x
CN(Cc1cccc2ncccc12)C(=O)c1cnn(-c2ncc3c(n2)-c2ccccc2CC3)c1C1CC1	x	x	x	0.3%	x	x
CC(C)(C)c1ccc(-c2noc(CCC(N)=O)n2)cc1	-17.1%	-0.4%	-2.8%	-1.4%	u	-1.2%
COCCn1c(C)cc(C(=O)CSc2nnc(C)s2)c1C	1µM*	-0.6%	-0.6%	-0.2%	0.708µM*	-0.2%
CCC(=O)Nc1cccc(NC(=S)NC(=O)c2ccccc2)c1	-2.4%	1.0%	-1.7%	0.1%	4.4%	0.0%
O=C(N/N=C/C=C/c1ccccc1)c1ccccc1Br	u	0.9%	12.7%	0.6%	3.16µM*	0.0%
Cc1ccc(S(=O)(=O)N2CCN(c3nc(-c4cncn4C)nc4ccccc34)CC2)cc1	x	31.6µM*	x	0.4%	x	x
CCN(CC)c1ccc(NC2CC(=O)N(CCc3ccc(OC)cc3)C2=O)cc1 (centres undefined)	1.5%	x	31.6µM*	2.24µM*	-27.5%	3.55µM*
CCOc1ccc(-c2nc(SCC(=O)NCCOC)c(-c3ccc(OC)c(OC)c3)[nH]2)cc1	x	-28.7%	x	-1.5%	x	4.6%
CN(C)c1oc(-c2ccco2)nc1C#N	2.7%	5.4%	10.4%	-0.3%	-1.7%	-1.0%
Cc1c(C(=O)NCc2ccc(Cl)cc2)oc2ccc3c(c12)C(=O)CC(C)(C)O3	x	u	x	-0.4%	x	1.4%
O=C(Nc1cccc(NC(=O)c2ccc(Cl)cc2)n1)c1ccc(Cl)cc1	-9.5%	u	3.5%	4.9%	8.2%	x
CCOC(=O)c1c(C)oc2c(Cl)cc(NS(=O)(=O)c3ccc(Cl)c(C)c3)cc12	x	-1.3%	x	u	x	1.9%
CCc1cccc(CC)c1NC(=O)CCCSc1nc2ccccc2s1	-10.8%	-0.6%	15.7%	2.9%	u	-0.9%
CCCc1c(C)c2ccc(OCC(C)=O)cc2oc1=O	2.5%	3.16µM*	-11.6%	-2.0%	16.4%	1.3%

Screening data as filed in PubChem BioAssay.
